# Assay results published in PubChem BioAssay (EPA / NIEHS).
# Records with an inconclusive call do not appear. The source made the active and inactive calls. How the source made its calls: active means hit-call score of the fitted dose curve at least 0.9, where 1 is the maximum; inconclusive means response in the unintended direction; inactive means score below 0.9.
# Assays:
# [1] = target: sheep Cyclooxygenase-1 (Cox1), PTGS1 (gene 443551) (UniProt P05979); assay: NVS_ENZ_oCOX1: NovaScreen (NVS) Enzymatic Assay for sheep Cyclooxygenase-1 (Cox1) (AID 2283239);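 further: actives reduce cyclooxygenase activity so potencies are for inhibitors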
# How it was run: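 Ovine seminal vesicle extract; absorbance (colorimetric) enzyme read-out at 0.66 h post-dose. Primary: single conc 25 uM, duplicate. Follow-up: concentration series on actives. Activity = signal loss vs DMSO baseline.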
# [2] = tested on: bovine Angiotensin II Receptor Type 2 (AT2), gene 407157; assay: NVS_GPCR_bAT2: NovaScreen (NVS) G Protein-Coupled Receptor Assay for bovine Angiotensin II Receptor Type 2 (AT2) (AID 2283240)
# Experimental: (§1) NVS_GPCR_bAT2 is a biochemical, single-readout assay that uses extracted gene-proteins from Bovine cerebellar membranes in a tissue-based cell-free assay. Measurements were taken 1 hour after chemical dosing in a 96-well plate.NVS_GPCR_bAT2 is one of one assay component(s) measured or calculated from the NVS_GPCR_bAT2 assay. It is designed to make measurements of radioligand binding, a form of binding reporter, as detected with scintillation counting signals by Filter-based radiodetection technology.Data from the assay component NVS_GPCR_bAT2 was analyzed into 1 assay endpoint. This assay endpoint, NVS_GPCR_bAT2, was analyzed in the positive analysis fitting direction relative to DMSO as the negative control and baseline of activity. Using a type of binding reporter, loss-of-signal activity can be used to understand changes in the binding as they relate to the gene AGTR2. Furthermore, this assay endpoint can be referred to as a primary readout, because the performed assay has only produced 1 assay endpoint. To generalize the intended target to other relatable targets, this assay endpoint is annotated to the gpcr intended target family, where the subfamily is rhodopsin-like receptor.
# Binding assays used specific radioligands (tritiated, iodinated) with non-radioactive competitive displacement ligands in agonist or antagonist protocols (as indicated) and various reference compounds and inhibitors to titrate specific binding to receptors and transporters. Most enzyme assays (CYPs, kinases, phosphatases, proteases, HDACs) used recombinant protein and specific substrates (fluorescence mostly, some colorimetric and radioactive) and inhibitors, followed by a biochemical separation of substrate and product. All assays for the biochemical HTS were initially run in duplicate at a single concentration (10 uM for CYP450 assays and 25 uM for all others). […]
# [3] = target: Adenosine receptor A1 (Bos taurus) (UniProt P28190); assay: NVS_GPCR_bAdoR_NonSelective: NovaScreen (NVS) G Protein-Coupled Receptor Assay for bovine Adenosine Receptor (AdoR), Non-selective Binding (AID 2283244)
# How it was run: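 Bovine striatal membranes, radioligand displacement binding, 1 h after dosing, filter-based scintillation counting. Screened in duplicate at 25 uM, then concentration-response up to 50 uM; loss of specific binding relative to DMSO.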
# [4] = NVS_GPCR_bNPY_NonSelective: NovaScreen (NVS) G Protein-Coupled Receptor Assay for bovine Neuropeptide Y (NPY) Receptor, Non-selective Binding (AID 2283245)
# Experimental: as §1, with “NVS_GPCR_bNPY_NonSelective” for “NVS_GPCR_bAT2”, “hippocampal” for “cerebellar”, “plate.NVS_GPCR_bNPY_NonSelective” for “plate.NVS_GPCR_bAT2”, “NVS_GPCR_bNPY_NonSelective,” for “NVS_GPCR_bAT2,”, “NPY.” for “AGTR2.”, “receptor. […]” for “receptor.”
# [5] = tested on: guinea pig Leukotriene B4 Receptor (LTB4), gene 100379538; assay: NVS_GPCR_gLTB4: NovaScreen (NVS) G Protein-Coupled Receptor Assay for guinea pig Leukotriene B4 Receptor (LTB4) (AID 2283247)
# Experimental: as §1, with “NVS_GPCR_gLTB4” for “NVS_GPCR_bAT2”, “Guinea pig spleen” for “Bovine cerebellar”, “2 hours” for “1 hour”, “48-well plate.NVS_GPCR_gLTB4” for “96-well plate.NVS_GPCR_bAT2”, “NVS_GPCR_gLTB4,” for “NVS_GPCR_bAT2,”, “Ltb4r.” for “AGTR2.”
# Binding assays used specific radioligands (tritiated, iodinated) with non-radioactive competitive displacement ligands in agonist or antagonist protocols (as indicated) and various reference compounds and inhibitors to titrate specific binding to receptors and transporters. Most enzyme assays (CYPs, kinases, phosphatases, proteases, HDACs) used recombinant protein and specific substrates (fluorescence mostly, some colorimetric and radioactive) and inhibitors, followed by a biochemical separation of substrate and product. All assays for the biochemical HTS were initially run in duplicate at a single concentration (10 uM for CYP450 assays and 25 uM for all others). Assay-chemical combinations meeting a pre-defined threshold (e.g., 30% inhibition and other criteria defined below) were then run in singleton concentration-response format with maximum concentration of 20 uM for CYPs and 50 uM for all others. Each assay was run with positive and negative controls, and concurrent controls on every plate. The follow-up (secondary) screen tested active chemical-pairs in concentration series, as well as a few additional assays not tested in the primary screen, some selected negative inactives, and several cases re-run in the concentration series for confirmatory purposes.
# [6] = target: guinea pig Leukotriene D4 Receptor (LTD4), CYSLTR1 (gene 100135514) (UniProt Q2NNR5); assay: NVS_GPCR_gLTD4: NovaScreen (NVS) G Protein-Coupled Receptor Assay for guinea pig Leukotriene D4 Receptor (LTD4) (AID 2283248)
# How it was run: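 Radioligand displacement on guinea pig lung membranes, 1 h incubation, filtration and scintillation counting; DMSO as negative control. Duplicate 25 uM primary screen, then singleton concentration-response up to 50 uM.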
# [7] = target: rat Monoamine Oxidase, MAO-B, Peripheral (MAOBP), Maob (gene 25750) (UniProt P19643); assay: NVS_ENZ_rMAOBP: NovaScreen (NVS) Enzymatic Assay for rat Monoamine Oxidase, MAO-B, Peripheral (MAOBP) (AID 2283242)
# [8] = tested on: rat Monoamine Oxidase, MAO-A, Central (MAOAC), gene 29253; assay: NVS_ENZ_rMAOAC: NovaScreen (NVS) Enzymatic Assay for rat Monoamine Oxidase, MAO-A, Central (MAOAC) (AID 2283243);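 further: potency refers to inhibition seen as signal drop below DMSO baseline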
# How it was run: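 Rat brain tissue extract served as the cell-free enzyme source; activity was measured by radiometric scintillation counting 1.5 hours after compound addition. Loss of signal relative to DMSO baseline indicated inhibition; primary screen at 25 uM in duplicate.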
# [9] = target: bovine Dopamine Receptor (DR), Non-selective Binding, DRD1 (gene 281125) (UniProt Q95136); assay: NVS_GPCR_bDR_NonSelective: NovaScreen (NVS) G Protein-Coupled Receptor Assay for bovine Dopamine Receptor (DR), Non-selective Binding (AID 2283241)
# How it was run: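 Bovine striatal membranes; radioligand displacement read by filtration and scintillation counting 1 h after dosing, loss of signal vs DMSO. Screened in duplicate at 25 uM, then concentration-response for hits.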
# [10] = tested on: bovine Histamine 1 Receptor (H1), gene 281231; assay: NVS_GPCR_bH1: NovaScreen (NVS) G Protein-Coupled Receptor Assay for bovine Histamine 1 Receptor (H1) (AID 2283246)
# How it was run: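 Radioligand displacement on bovine cerebellar membranes, 1 h after dosing, filter-based scintillation read-out; loss of signal vs DMSO. Duplicate single-concentration screen at 25 uM, then concentration-response up to 50 uM for hits.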
# Chain of guinea pig Leukotriene D4 Receptor (LTD4), CYSLTR1 (gene 100135514) (Q2NNR5 whole entry, looked up): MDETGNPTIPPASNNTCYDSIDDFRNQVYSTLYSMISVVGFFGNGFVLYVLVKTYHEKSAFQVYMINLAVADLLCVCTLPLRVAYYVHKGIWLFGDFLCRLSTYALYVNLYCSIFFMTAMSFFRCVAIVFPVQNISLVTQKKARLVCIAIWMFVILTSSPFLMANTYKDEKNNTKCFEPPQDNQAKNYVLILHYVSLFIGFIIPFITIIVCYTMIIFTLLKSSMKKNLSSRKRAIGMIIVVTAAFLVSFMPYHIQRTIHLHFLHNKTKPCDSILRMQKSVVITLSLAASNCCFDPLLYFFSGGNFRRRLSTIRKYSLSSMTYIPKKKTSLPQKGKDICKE
# Chain of sheep Cyclooxygenase-1 (Cox1), PTGS1 (gene 443551) (P05979 whole entry, looked up): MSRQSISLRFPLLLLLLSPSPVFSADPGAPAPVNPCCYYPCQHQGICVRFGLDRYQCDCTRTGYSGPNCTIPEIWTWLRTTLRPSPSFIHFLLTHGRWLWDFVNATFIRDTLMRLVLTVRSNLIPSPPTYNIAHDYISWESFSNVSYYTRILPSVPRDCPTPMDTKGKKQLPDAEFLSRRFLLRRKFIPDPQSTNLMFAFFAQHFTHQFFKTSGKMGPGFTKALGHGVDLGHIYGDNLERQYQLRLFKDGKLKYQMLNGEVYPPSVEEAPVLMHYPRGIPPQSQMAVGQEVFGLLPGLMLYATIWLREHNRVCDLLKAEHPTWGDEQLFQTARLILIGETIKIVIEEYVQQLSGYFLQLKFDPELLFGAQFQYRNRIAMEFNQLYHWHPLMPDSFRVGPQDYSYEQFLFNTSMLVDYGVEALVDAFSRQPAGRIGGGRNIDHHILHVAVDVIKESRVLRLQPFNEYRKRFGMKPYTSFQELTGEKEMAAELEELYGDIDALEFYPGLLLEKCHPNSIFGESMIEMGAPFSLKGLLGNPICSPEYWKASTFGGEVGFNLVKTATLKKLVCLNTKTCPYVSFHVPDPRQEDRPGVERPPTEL
# Chain of Adenosine receptor A1 (Bos taurus) (P28190 whole entry, looked up): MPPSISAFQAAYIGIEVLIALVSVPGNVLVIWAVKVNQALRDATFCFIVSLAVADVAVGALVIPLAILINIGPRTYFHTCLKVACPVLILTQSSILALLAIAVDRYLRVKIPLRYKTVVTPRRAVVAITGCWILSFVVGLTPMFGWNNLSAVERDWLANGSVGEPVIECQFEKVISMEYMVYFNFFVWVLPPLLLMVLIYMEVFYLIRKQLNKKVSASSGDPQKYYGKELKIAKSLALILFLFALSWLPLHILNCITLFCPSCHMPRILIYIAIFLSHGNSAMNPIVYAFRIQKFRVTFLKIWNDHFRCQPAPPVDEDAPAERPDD
# Chain of rat Monoamine Oxidase, MAO-B, Peripheral (MAOBP), Maob (gene 25750) (P19643 whole entry, looked up): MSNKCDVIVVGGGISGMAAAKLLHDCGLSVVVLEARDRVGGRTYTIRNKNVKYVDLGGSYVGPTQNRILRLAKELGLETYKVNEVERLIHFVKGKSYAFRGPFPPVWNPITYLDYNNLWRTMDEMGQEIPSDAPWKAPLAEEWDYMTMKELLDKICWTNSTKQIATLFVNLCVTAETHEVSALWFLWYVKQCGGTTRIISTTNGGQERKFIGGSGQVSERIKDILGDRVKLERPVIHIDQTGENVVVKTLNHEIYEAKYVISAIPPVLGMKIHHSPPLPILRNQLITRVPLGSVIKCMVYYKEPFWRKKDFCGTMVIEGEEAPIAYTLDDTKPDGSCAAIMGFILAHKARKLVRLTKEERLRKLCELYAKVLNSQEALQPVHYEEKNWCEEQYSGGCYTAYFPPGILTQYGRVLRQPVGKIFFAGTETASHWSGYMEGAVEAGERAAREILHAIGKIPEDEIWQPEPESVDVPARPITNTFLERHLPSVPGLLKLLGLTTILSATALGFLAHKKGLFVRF
# Chain of bovine Dopamine Receptor (DR), Non-selective Binding, DRD1 (gene 281125) (Q95136 whole entry, looked up): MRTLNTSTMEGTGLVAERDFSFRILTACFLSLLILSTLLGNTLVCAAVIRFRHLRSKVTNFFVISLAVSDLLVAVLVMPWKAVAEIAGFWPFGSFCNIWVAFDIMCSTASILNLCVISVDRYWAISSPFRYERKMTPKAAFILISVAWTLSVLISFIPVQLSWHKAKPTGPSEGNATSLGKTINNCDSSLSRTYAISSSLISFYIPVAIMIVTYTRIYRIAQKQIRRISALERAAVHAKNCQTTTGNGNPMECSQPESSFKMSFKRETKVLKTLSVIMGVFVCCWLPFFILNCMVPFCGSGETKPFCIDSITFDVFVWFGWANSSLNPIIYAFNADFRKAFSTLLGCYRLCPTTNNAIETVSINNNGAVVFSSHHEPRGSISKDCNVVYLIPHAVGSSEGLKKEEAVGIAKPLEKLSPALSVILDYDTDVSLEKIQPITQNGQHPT
smiles,measurement,setting,value
CC(C)(OO)c1ccccc1,AC50,[1],2.76 µM (active)
CC(=O)[O][Hg][c]1ccccc1,AC50,[2],37.4 µM (active)
same,AC50,[3],25 µM (active)
same,AC50,[4],4.57 µM (active)
same,AC50,[5],3.45 µM (active)
same,AC50,[6],1.58 µM (active)
C[C@]12CCC(=O)C[C@@H]1CC[C@@H]1[C@@H]2CC[C@]2(C)[C@@H](O)CC[C@@H]12,outcome,[7],inactive
Cl/C=C\C[N+]12CN3CN(CN(C3)C1)C2,AC50,[1],5.46 µM (active)
Clc1ccc(C2(Cn3cncn3)CC(Br)CO2)c(Cl)c1 (stereo unspecified),outcome,[1],inactive
CCOC(=O)Nc1cccc(OC(=O)Nc2ccccc2)c1,AC50,[1],8.56 µM (active)
same,AC50,[8],5.76 µM (active)
CCC(=O)C(CC(C)N(C)C)(c1ccccc1)c1ccccc1 (stereo unspecified),AC50,[9],6.89 µM (active)
same,AC50,[7],4.1 µM (active)
COP(=S)(OC)Oc1ccc(Sc2ccc(OP(=S)(OC)OC)cc2)cc1,outcome,[6],inactive
CN(C)N=O,outcome,[5],inactive
O=C(Nc1ccc2[nH]ccc2c1)c1cc2cc(F)ccc2n1Cc1cccc(F)c1,outcome,[2],inactive
ClCCBr,outcome,[1],inactive
same,outcome,[6],inactive
CC(C)(C)c1cc(O)ccc1O,AC50,[1],11 µM (active)
same,outcome,[3],inactive
CC(=O)C(Cl)C(=O)N(C)C (stereo unspecified),outcome,[1],inactive
Nc1ccc(-c2ccc(N)c(Cl)c2)cc1Cl,AC50,[1],1.64 µM (active)
N#CCc1ccc(Cl)cc1,AC50,[8],25 µM (active)
OCc1ccco1,AC50,[1],6.01 µM (active)
CCOC(=O)/C=C(C)/C=C/C[C@@H](C)CCCC(C)C,AC50,[1],31.3 µM (active)
Cn1sc(Cl)cc1=O,outcome,[3],inactive
ClC(Cl)=C(Cl)C(Cl)=C(Cl)Cl,outcome,[1],inactive
COC(=O)Cc1ccccc1,outcome,[1],inactive
O=S(=O)(c1ccc(Cl)cc1)c1ccc(Cl)cc1,outcome,[8],inactive
O=C(O)C(F)(F)C(F)(F)C(F)(F)C(F)(F)C(F)(F)C(F)(F)C(F)(F)C(F)(F)C(F)(F)C(F)(F)F,outcome,[1],inactive
same,outcome,[3],inactive
same,AC50,[5],5.1 µM (active)
same,outcome,[6],inactive
O=C(O)C(F)(F)C(F)(F)C(F)(F)C(F)(F)C(F)(F)C(F)(F)F,AC50,[5],17.3 µM (active)
O=[N+]([O-])c1ccc2c3c(cccc13)CC2,AC50,[1],18.9 µM (active)
same,AC50,[8],6.28 µM (active)
COc1cc(-c2ccc(N)c(OC)c2)ccc1N,outcome,[3],inactive
C[C@@H]1C[C@@H]([C@H](O)CC2CC(=O)NC(=O)C2)C(=O)[C@@H](C)C1,outcome,[10],inactive
C=C(C)C(=O)[O][Sn]([CH2]CCC)([CH2]CCC)[CH2]CCC,AC50,[2],25 µM (active)
same,AC50,[9],10.6 µM (active)
same,AC50,[4],2.56 µM (active)
same,AC50,[5],6.14 µM (active)
same,AC50,[6],1.86 µM (active)
Oc1ccc(-c2ccccc2)cc1,outcome,[1],inactive
same,AC50,[8],13.8 µM (active)
COc1ccc(OC)c(C=O)c1,AC50,[8],17.3 µM (active)
Nc1cccc2ccccc12,AC50,[1],13.6 µM (active)
same,AC50,[8],25 µM (active)
CC12CC1(C)C(=O)N(c1cc(Cl)cc(Cl)c1)C2=O (stereo unspecified),outcome,[1],inactive
same,outcome,[7],inactive
CCN1CCC2(CC1)COc1cc3c(cc12)N(C(=O)c1ccc(-c2ccc(-c4nnc(C)o4)cc2C)cc1)CC3,AC50,[1],4.68 µM (active)
same,AC50,[9],9.79 µM (active)
same,AC50,[7],19.5 µM (active)
same,AC50,[8],23.4 µM (active)
COc1cc(OC)nc(NC(=O)NS(=O)(=O)c2ncccc2C(=O)N(C)C)n1,AC50,[1],7.06 µM (active)
CCCCCCCCCl,AC50,[1],0.0723 µM (active)
